This passage reports Percent Effect results from ChEMBL document CHEMBL3988442, “University of Dundee, Small-Polar-MMV Screening Library” (2021).

In the first experiment the target is T1, Aspartate--tRNA(Asp/Asn) ligase (Mycobacterium tuberculosis (strain ATCC 25618 / H37Rv)) (UniProt P9WFW3). Note: in the data most compounds retested in dose-response had high values.
T1 sequence (whole entry): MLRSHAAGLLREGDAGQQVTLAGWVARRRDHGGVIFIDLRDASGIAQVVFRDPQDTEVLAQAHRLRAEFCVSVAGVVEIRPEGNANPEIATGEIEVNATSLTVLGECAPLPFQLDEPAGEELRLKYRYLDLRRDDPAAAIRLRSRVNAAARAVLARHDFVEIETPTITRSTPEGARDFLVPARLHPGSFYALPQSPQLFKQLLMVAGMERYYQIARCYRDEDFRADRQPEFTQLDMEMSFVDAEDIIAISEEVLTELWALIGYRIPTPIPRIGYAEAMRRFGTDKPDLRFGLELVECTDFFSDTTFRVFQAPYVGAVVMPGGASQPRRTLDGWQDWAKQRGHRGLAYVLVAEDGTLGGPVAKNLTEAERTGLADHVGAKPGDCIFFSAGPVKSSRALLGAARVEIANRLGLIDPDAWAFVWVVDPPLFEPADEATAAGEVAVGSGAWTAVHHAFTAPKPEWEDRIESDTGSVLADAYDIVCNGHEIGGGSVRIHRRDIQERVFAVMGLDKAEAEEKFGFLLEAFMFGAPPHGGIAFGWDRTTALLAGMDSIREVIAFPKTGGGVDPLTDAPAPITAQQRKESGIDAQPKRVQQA
Description: Assay for Asp RNA synthetase-1 from Mycobacterium tuberculosis. The format is functional. On the set-up: scale not given: direction of the effect not stated beside the values. The following applies: 30 µM.
For the compound `Cn1nc2c(cc1=O)CN(Cc1nnc(-c3ccc(F)cc3)o1)CC2`, the Percent Effect turned out to be 19.5%.
Consider `CN(C(=O)CN1CCOC(Cn2cccn2)C1)c1nccs1` (stereo not given), for which the Percent Effect worked out at 5.6%.
The same measure, in the same setting: as for `CCNC(=O)c1nc2c(s1)CCCN2S(C)(=O)=O`, the figure is 7.8%.
Same read-out and setting: with `CC(=O)NCC1CCN(CC2CCOc3ccccc3C2)CC1` (stereo not given) the figure was 1.5%.
Same read-out and setting: with `O=C(c1ccc[nH]1)N1C[C@H]2CC[C@@H]1CN(c1ncccn1)C2` the figure was -4.31%; with `CN(CC(N)=O)S(=O)(=O)c1ccc(F)cc1Cl`, -2.44%.
For `CC(C)(C)NC(=O)C1CSCN1S(=O)(=O)c1ccc(F)cc1` (stereo not given), the Percent Effect is 5.02%.
As to `c1ccc(-n2ccnc2)c(CNCC2CNc3ccnn3C2)c1` (stereo not given), the Percent Effect is -5.71%.
Same read-out and setting: with `Cc1cnn(C(C)C2CC2)c1NC(=O)c1ccncc1` (stereo not given) the figure was 4.07%.
The same measure, in the same setting: with `CNS(=O)(=O)c1cccc(CNc2ccc(C(F)(F)F)nn2)c1` the figure was -3.88%.
The same measure, in the same setting: with `Cc1nccn1C1CCCN(C(=O)c2ccc(N3CCCC3)nn2)C1` (stereo not given) the figure was 2.5%.
On to `O=C(c1ccc(=O)[nH]n1)N1CC(c2nc(Cc3ccccc3)no2)C1`, for which the Percent Effect is -0.546%.
On the same count and under the same terms, as for `CC(O)CN1CCN(C(=O)c2cc3ccccc3[nH]c2=O)CC1` (stereo not given), the figure is -2.04%; as for `Fc1cccc(-c2nc(CN3CCn4c(nnc4C4CC4)C3)co2)c1`, 6.1%; as for `CCc1nc2n(n1)CC(NCc1noc(-c3ccccc3)n1)CC2` (stereo not given), -2.95%.
Same read-out and setting: as for `c1ccc(-c2noc(CNC3CCc4ncnn4C3)n2)nc1` (stereo not given), the figure is 0.903%; as for `Cc1nc[nH]c1-c1nc2cc(S(=O)(=O)N3CCCC3)ccc2n1C`, 1.21%.
`COc1ccc(Nc2nc3c(C)nn(C)c3c(=O)n2C)c(OC)c1`: the Percent Effect was 6.63%.
With `c1cncc(COCC2CN(Cc3ccco3)Cc3ccnn3C2)c1` (stereo not given), the Percent Effect came out at 1.51%.
Same read-out and setting: as for `Cn1cc(CN2CC3(CCN(C(=O)c4cscn4)C3)C2)cn1`, the figure is -5.56%; as for `CN(C)c1cc2c(nn1)CCN(C(=O)Cc1noc3ccccc13)C2`, 0.589%; as for `COCc1nn(C(C)C)c2c1CCN(Cc1ccc(C)s1)C2`, -3.6%.
Same read-out and setting: with `COCCn1nc(C(=O)N2CCCC2c2cccc(F)c2)ccc1=O` (stereo not given) the figure was 2.11%; with `CC(C)c1nnc2n1CCN(C(=O)c1ccc(CN(C)C)cc1)C2`, -0.75%.
Consider `NC(=O)C1CCCN(Cc2c(-c3ccco3)[nH]c3ncccc23)C1` (stereo not given), for which the Percent Effect is 10.6%.
The same measure, in the same setting: with `Cc1csc(Nc2nccnc2C2CCCN2C(=O)C(C)C)n1` (stereo not given) the figure was 7.04%.
As to `CCn1nc(CNC(=O)C2CC(=O)N(C3CCCC3)C2)c2ccccc21` (stereo not given), the Percent Effect was determined as 2.02%.
Same read-out and setting: with `CN(C)CCOCC1CN(C(=O)[C@H]2CCCO2)Cc2ccnn2C1` (stereo not given in full) the figure was 0.379%; with `COc1cc(N2CC[C@H](O)[C@@H]2Cc2cnn(C)c2)ncn1`, -4.05%.
The same measure, in the same setting: with `COC(=O)c1ccc(N2CCN(C(=O)c3ccncc3)C(C)C2)cc1` (stereo not given) the figure was -2.26%.
Consider `O=C(COCc1nc(-c2ccncc2)no1)N1CCCCCC1`, for which the Percent Effect was determined as 10.6%.
On the same count and under the same terms, as for `O=C(c1cnc(C2CC2)s1)N1CCCC(n2cccn2)C1` (stereo not given), the figure is -2.52%.
On the same count and under the same terms, as for `Cc1c(C)n(-c2ccccn2)c2nc3c(c(N)c12)CCCC3`, the figure is -3.86%.
Consider `Cc1cc(NC(=O)CN2CCc3cnc(C)nc3C2)on1`, for which the Percent Effect is -1.18%.
Still for that read-out and setting: as for `Cn1cnnc1CNC(=O)Nc1cc(C(F)(F)F)c[nH]c1=O`, the figure is 1.79%; as for `Cc1nc(C)n(CC2CCCN2Cc2cscn2)n1` (stereo not given), -5.82%.
Same read-out and setting: with `COc1ccc(CN2CC[C@H]3[C@H]2CCN3C(=O)c2cnn(C)c2)cc1` the figure was -0.229%.
For `COc1ccc(C[C@H]2CN(c3nnc(C)s3)CC[C@@H]2OC)cc1`, the Percent Effect turned out to be 7.75%.
Take `CC(=O)N1CC[C@@H]2CN(C(=O)c3ccco3)CCO[C@@H]2C1`: the Percent Effect is 4.25%.
The same measure, in the same setting: as for `CC(Cn1cccn1)NC(=O)Cc1cccs1` (stereo not given), the figure is -2.6%.

The target of a further experiment is Shiga toxin 2 (Escherichia coli O157:H7) (UniProt P09385+P09386). Description: E. coli 0.157:H7 Shiga Toxin SOP - stx2 screening assay. The format is functional. The arrangement: scale not given: direction of the effect not stated beside the values. The settings on record: 30 µM.
Take `Cn1nc2c(cc1=O)CN(Cc1nnc(-c3ccc(F)cc3)o1)CC2`: the Percent Effect is -108%.
`CN(C(=O)CN1CCOC(Cn2cccn2)C1)c1nccs1` (stereo not given): the Percent Effect was -22.6%.
As to `CCNC(=O)c1nc2c(s1)CCCN2S(C)(=O)=O`, the Percent Effect is -17.3%.
Still for that read-out and setting: as for `CC(=O)NCC1CCN(CC2CCOc3ccccc3C2)CC1` (stereo not given), the figure is 1.04%; as for `O=C(c1ccc[nH]1)N1C[C@H]2CC[C@@H]1CN(c1ncccn1)C2`, -5.71%.
Same read-out and setting: as for `CN(CC(N)=O)S(=O)(=O)c1ccc(F)cc1Cl`, the figure is -10.3%; as for `CC(C)(C)NC(=O)C1CSCN1S(=O)(=O)c1ccc(F)cc1` (stereo not given), 1.58%.
Still for that read-out and setting: as for `c1ccc(-n2ccnc2)c(CNCC2CNc3ccnn3C2)c1` (stereo not given), the figure is -13.1%; as for `Cc1cnn(C(C)C2CC2)c1NC(=O)c1ccncc1` (stereo not given), 1.34%.
Regarding `CNS(=O)(=O)c1cccc(CNc2ccc(C(F)(F)F)nn2)c1`, the Percent Effect came out at 14.2%.
The same measure, in the same setting: with `Cc1nccn1C1CCCN(C(=O)c2ccc(N3CCCC3)nn2)C1` (stereo not given) the figure was 17.8%.
As to `O=C(c1ccc(=O)[nH]n1)N1CC(c2nc(Cc3ccccc3)no2)C1`, the Percent Effect was -7.29%.
The same measure, in the same setting: as for `CC(O)CN1CCN(C(=O)c2cc3ccccc3[nH]c2=O)CC1` (stereo not given), the figure is 2.32%; as for `Fc1cccc(-c2nc(CN3CCn4c(nnc4C4CC4)C3)co2)c1`, -39.6%; as for `CCc1nc2n(n1)CC(NCc1noc(-c3ccccc3)n1)CC2` (stereo not given), -17.9%.
Consider `c1ccc(-c2noc(CNC3CCc4ncnn4C3)n2)nc1` (stereo not given), for which the Percent Effect turned out to be 16.9%.
On the same count and under the same terms, as for `Cc1nc[nH]c1-c1nc2cc(S(=O)(=O)N3CCCC3)ccc2n1C`, the figure is 0.151%.
On the same count and under the same terms, with `COc1ccc(Nc2nc3c(C)nn(C)c3c(=O)n2C)c(OC)c1` the figure was -34.2%; with `c1cncc(COCC2CN(Cc3ccco3)Cc3ccnn3C2)c1` (stereo not given), -12.8%.
Still for that read-out and setting: with `Cn1cc(CN2CC3(CCN(C(=O)c4cscn4)C3)C2)cn1` the figure was -18.3%.
In the case of `CN(C)c1cc2c(nn1)CCN(C(=O)Cc1noc3ccccc13)C2`, the Percent Effect was -8.79%.
On the same count and under the same terms, as for `COCc1nn(C(C)C)c2c1CCN(Cc1ccc(C)s1)C2`, the figure is -26.4%.
On the same count and under the same terms, as for `COCCn1nc(C(=O)N2CCCC2c2cccc(F)c2)ccc1=O` (stereo not given), the figure is 1.07%.
The same measure, in the same setting: as for `CC(C)c1nnc2n1CCN(C(=O)c1ccc(CN(C)C)cc1)C2`, the figure is 17.3%; as for `NC(=O)C1CCCN(Cc2c(-c3ccco3)[nH]c3ncccc23)C1` (stereo not given), 3.34%.
As for `Cc1csc(Nc2nccnc2C2CCCN2C(=O)C(C)C)n1` (stereo not given), the Percent Effect is 13.1%.
On to `CCn1nc(CNC(=O)C2CC(=O)N(C3CCCC3)C2)c2ccccc21` (stereo not given), for which the Percent Effect is -13.1%.
Same read-out and setting: with `CN(C)CCOCC1CN(C(=O)[C@H]2CCCO2)Cc2ccnn2C1` (stereo not given in full) the figure was -15.2%; with `COc1cc(N2CC[C@H](O)[C@@H]2Cc2cnn(C)c2)ncn1`, -1.67%.
With `COC(=O)c1ccc(N2CCN(C(=O)c3ccncc3)C(C)C2)cc1` (stereo not given), the Percent Effect is -11.4%.
`O=C(COCc1nc(-c2ccncc2)no1)N1CCCCCC1`: the Percent Effect was -22.7%.
Still for that read-out and setting: with `O=C(c1cnc(C2CC2)s1)N1CCCC(n2cccn2)C1` (stereo not given) the figure was 24.9%; with `Cc1c(C)n(-c2ccccn2)c2nc3c(c(N)c12)CCCC3`, -68.1%.
For the compound `Cc1cc(NC(=O)CN2CCc3cnc(C)nc3C2)on1`, the Percent Effect was -34.7%.
Same read-out and setting: as for `Cn1cnnc1CNC(=O)Nc1cc(C(F)(F)F)c[nH]c1=O`, the figure is 27.2%; as for `Cc1nc(C)n(CC2CCCN2Cc2cscn2)n1` (stereo not given), 24.1%; as for `COc1ccc(CN2CC[C@H]3[C@H]2CCN3C(=O)c2cnn(C)c2)cc1`, -7.37%.
Still for that read-out and setting: as for `COc1ccc(C[C@H]2CN(c3nnc(C)s3)CC[C@@H]2OC)cc1`, the figure is -17.5%.
On to `CC(=O)N1CC[C@@H]2CN(C(=O)c3ccco3)CCO[C@@H]2C1`, for which the Percent Effect was -3.17%.
Still for that read-out and setting: as for `CC(Cn1cccn1)NC(=O)Cc1cccs1` (stereo not given), the figure is -16.8%.
